Reference: PubChem BioAssay AID540308 (The Scripps Research Institute Molecular Screening Center, 2011)
Hit rate of the full screen: of about 360,000 compounds, about 3,500 (0.97%) were called active. The sample holds actives, similar compounds and a random draw of the others, so the mix is not that of the screen.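 The calls were made as follows: active = activation above a per-plate cutoff, the mean activation of sample wells on that plate plus 3 SD (cut at about 8% in these data); inactive = the rest.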

target: Melanocortin receptor 4 (Homo sapiens) (UniProt P32245); assay: activators of MC4R beta-arrestin recruitment – cell-based, luminescence, agonist arm of biased-ligand search, primary screen (AID 540308); details: U2OS MC4R beta-arrestin complementation, at 8.9 µM, stronger effect = higher value, percent of melanotan II response, DMSO zero
Sequence (P32245 whole entry, looked up): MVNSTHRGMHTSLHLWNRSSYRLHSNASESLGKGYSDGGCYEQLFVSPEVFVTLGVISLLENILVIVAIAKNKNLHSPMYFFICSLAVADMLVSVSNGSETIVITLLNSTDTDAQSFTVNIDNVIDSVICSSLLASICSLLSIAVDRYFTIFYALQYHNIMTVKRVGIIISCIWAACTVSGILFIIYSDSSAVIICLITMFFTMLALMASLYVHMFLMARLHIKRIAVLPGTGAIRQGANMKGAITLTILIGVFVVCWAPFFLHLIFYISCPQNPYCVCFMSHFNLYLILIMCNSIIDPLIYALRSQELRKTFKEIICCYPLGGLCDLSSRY

activation, inactive:
Nc1nnn(CC(=O)N/N=C/c2ccccc2)n1 -0.81%
CCNC(=O)C1(C)CCCN(Cc2noc(-c3ccccc3OC)n2)C1 (stereo unspecified) 0.8%
CC12CCC(=O)C=C1CCC1C2C(O)CC2(C)C1CCC2(O)C(O)CO (stereo unspecified) -0.23%
COc1cccc(C(O)c2nc(-c3ccc(C)c(C)c3)cs2)c1 (stereo unspecified) 1.59%
CC1(C(=O)Nc2cccc3c2CCCC3)CCN1C(=O)C1(c2ccccc2)CC1 (stereo unspecified) 1.08%
Cc1cc(-c2nc(C)c(-c3nnc(SCC(=O)Nc4ccccc4)n3C)s2)no1 -2.39%
COC(=O)Cn1nc(-c2ccccc2)c2cc(Cl)ccc21 -2.4%
CSc1ccccc1OCc1cc(C(=O)N2C[C@H]3CC[C@H]2C3)no1 -3.22%
O=C1/C(=C\c2ccccc2Cl)SC(=S)N1CCC(=O)N1CCCc2ccccc21 -0.74%
COc1ccc(NC(=O)CN(C)C(=O)c2cc(-c3ccc(C)o3)nc3ccccc23)cc1 -0.83%
Nc1nc(CSc2nnnn2-c2ccccc2)nc(Nc2ccccc2)n1 3.67%
CC(=O)NC(c1ccccc1)c1nc(-c2cccc(C(C)C)c2)cs1 (stereo unspecified) -1.73%
CCOC(=O)c1c(NC(=S)SC)sc(C(=O)N2CCc3ccccc3C2)c1C -0.37%
CCOc1ccc(CNC(=O)C2CCCN(c3nnc(C)c4c(C)n(-c5ccccc5)nc34)C2)cc1 (stereo unspecified) 5.34%
COc1cc(C(O)c2nc(-c3cccc(C(=O)O)c3)cs2)ccc1F (stereo unspecified) -1.9%
Cc1nc2c(OCc3cccc(Cl)c3)cccn2c1N(C)CC1CC1 -0.13%
CCCCOc1ccc(NC(=O)CSCC(=O)OCC)cc1 0.02%
CCn1c(C(O)c2cc(OC)ccc2OC)nc2ccccc21 (stereo unspecified) -1.32%
Cc1ccc(C)c(C(=O)COC(=O)Cn2[nH]c(=O)c3ccccc3c2=O)c1 -1.85%
Cc1noc(C)c1C(=O)N1CCC1(C)C(=O)NS(=O)(=O)c1ccc(C#N)cc1 (stereo unspecified) -1.23%
COc1ccc(OCC(=O)NNC(=O)C2CCC2)cc1 -1.99%
COc1ccc(-c2[nH]ncc2/C=N/NC(=O)c2cc(Br)ccc2O)c(OC)c1 0.86%
O=C(NCc1cccnc1)c1cc(C2CCCN(C(=O)C3CCCCC3)C2)on1 (stereo unspecified) 0.25%
CC(C)Oc1ccc(CN2CCC2(C)C(=O)NCc2ccc(C(F)(F)F)cc2)cc1 (stereo unspecified) 0.02%
CC(=O)Oc1ccc(NC(=O)CCC2CCCCC2)c(C(=O)O)c1 0.62%
Cc1ccc(S(=O)(=O)N/N=C\c2cc3c(cc2[N+](=O)[O-])OCO3)cc1 -2.43%
COc1ccc(CNC(=O)c2nnn(CC(=O)Nc3cc(C)cc(C)c3)c2N)cc1 0.3%
COCCNc1ncnc2c1ncn2[C@H]1CN(Cc2ccc(OC)cc2)C[C@@H](CO)O1 0%
COc1cccc(OC)c1C(=O)NC(=S)Nc1ccc(N2CCOCC2)c(Cl)c1 -1.34%
O=C(NCCCN1CCOCC1)c1cc(-c2cccc(O)c2)on1 -2.51%
CC1(C(=O)NS(=O)(=O)c2ccc(C#N)cc2)CCN1C(=O)c1ccc(C2CCCCC2)cc1 (stereo unspecified) -2.29%
CC(=O)Nc1ccc(OC(=O)COc2ccc(Br)cc2)cc1 -0.49%
Cc1ccccc1S(=O)(=O)NC(=O)C1(C)CCN1C(=O)Cc1ccc(Cl)cc1Cl (stereo unspecified) -1.27%
Cc1ccccc1CN1C(=O)c2ccccc2Sc2ccc(C(=O)NCCCN3CCOCC3)cc21 3.09%
COc1ccc(/C=C/C(=O)OCC(=O)NC2CCCCCC2)cc1OC 0.56%
NC(=O)Nc1ccc(C(=O)OCC(=O)NC2CCCc3ccccc32)cc1 (stereo unspecified) -2.32%
CCc1nc2c(OCc3ccc(F)c(F)c3)cccn2c1N(C)C(=O)c1ccco1 1.17%
CCCNS(=O)(=O)c1ccc2c(c1)CCCN2C(C)=O -3.18%
COc1ccc(-n2nnnc2SCC(=O)NCc2cccs2)cc1 -3.21%
CCN(CC)c1ncnc2c1ncn2[C@H]1CN(Cc2cccs2)C[C@@H](CO)O1 0.8%
COC(=O)Cc1ccc(OC2(C)CCN(Cc3ccc4c(c3)OCCO4)C2)cc1 (stereo unspecified) -0.74%
CCc1nc2ccc(C(=O)Nc3cccc(OC)c3)cn2c1N(CCC(C)C)CCN(C)C 0.02%
COc1c(C)cc(C(O)c2ncc(-c3cccc(C(F)(F)F)c3)[nH]2)cc1C (stereo unspecified) 2.23%
O=C(NCc1ccc(F)cc1)c1cc(C2CCCCN2C(=O)c2ccccn2)on1 (stereo unspecified) 1.1%
CCCCC(=O)N(C)c1c(CC)nc2c(OCc3ccc(S(C)(=O)=O)cc3)cccn12 0.14%
O=C(N[C@@H](Cc1ccccc1)C(=O)OCc1ccccc1)c1nc[nH]c1C(=O)N[C@@H](Cc1ccccc1)C(=O)OCc1ccccc1 0.69%
CCN(CCN(C)C)C(=O)c1ccc2nc(C)c(N(C)C(=O)CCc3ccccc3)n2c1 0.87%
Cn1nnnc1SCC(=O)Nc1sccc1C(N)=O 0.49%
Cc1ccc(NC(=O)c2sc3nc(N)c(C#N)cc3c2N)cc1 7.55%
COc1cccc(NC(=O)CN(C)C(C)C(=O)Nc2ccc(C#N)cc2)c1 (stereo unspecified) -2.21%
OC(c1ccccc1)c1nc(-c2cnc3ccccc3c2)cs1 (stereo unspecified) -1.73%
Cc1nn(-c2ccccc2)c(NC(=O)c2cccs2)c(-c2ccc(Cl)cc2)c1=O -1.07%
CCNC(=O)C1(C)CCCN(C(=O)c2c(C)noc2C)C1 (stereo unspecified) 0.77%
CC1(C(=O)Nc2cccc3c2CCCC3)CCN1C(=O)CCc1ccc(Cl)cc1Cl (stereo unspecified) 1.71%
Cc1ccsc1/C=N/NC(=O)Cc1cc(=O)[nH][nH]1 -1.77%
Cc1ccccc1C(=O)N1CCN(c2ccc(NC(=O)c3cccs3)cc2)CC1 -4.77%
CCc1nc2c(OCc3ccc(C(F)(F)F)cc3)cccn2c1N(C)C(=O)CC(C)C -1.6%
COc1cccc(CNC(=O)c2cccnc2Sc2ccc(Cl)cc2)c1 0.85%
Cn1cc(S(=O)(=O)NC(c2ccccc2)c2ccccc2)c(=O)n(C)c1=O -0.18%
COCc1cccc(-c2csc(C(O)c3ccc(F)cc3)n2)c1 (stereo unspecified) -0.9%
C/C(=N\OCC(=O)Nc1ccc(Br)cc1)c1cccs1 -4.16%
CCc1nc2ccc(C(=O)NC3CCN(Cc4ccccc4)CC3)cn2c1N(CC)CCOC 4.51%
CC(C)c1cccc(-c2csc(C(O)c3ccccc3)n2)c1 (stereo unspecified) 5.31%
CC1(C(=O)Nc2cccc3cccnc23)CCN1C(=O)CCC1CCCC1 (stereo unspecified) 0.32%
CCCNC(=O)C1(C)CCN(C(=O)c2ccccc2OC(F)(F)F)C1 (stereo unspecified) 0.4%
Cc1ccc(C2(C(F)(F)F)N=C3Sc4cc(C)cc(C)c4N3C(=O)N2)cc1 (stereo unspecified) -0.99%
COc1ccc(-n2nnc3c(=O)n(CC(=O)N4CCC(Cc5ccccc5)CC4)cnc32)cc1 3.13%
c1ccc(Cn2nnc3c(NCC4CC4)ncnc32)cc1 2.35%
CCN(CC)C(=O)C1CCCN(Cc2cccc(Cl)c2)C1 (stereo unspecified) -1.07%
O=C(Nc1ccc(S(=O)(=O)Nc2nccs2)cc1)c1cc(-c2ccncc2)nc2ccccc12 1.73%
COc1ccc2oc(=N)c(C(=O)Nc3ccc(Br)cc3)cc2c1 1.15%
O=C(NC(=S)Nc1ccc(S(=O)(=O)Nc2ncccn2)cc1)c1cccc(Br)c1 -2.77%
N/C(=N\OC(=O)Cc1ccccc1[N+](=O)[O-])c1ccc(Br)cc1 -1.47%

activation, active:
CC(C)(C)OC(=O)N1CCC(NC(=O)c2[nH]cnc2C(=O)N[C@@H](Cc2ccccc2)C(=O)OCc2ccccc2)CC1 17.8%
COCCN(CCOC)S(=O)(=O)c1ccc(C(=O)Nc2nc3c(s2)CCc2ccccc2-3)cc1 15.6%
O=[N+]([O-])c1cccc(C=NN=Cc2ccccc2O)c1 9.24%
O=C(CCl)N(Cc1cccc([N+](=O)[O-])c1)c1cccc(Cl)c1 20.4%
N/C(=N\OC(=O)N1c2ccccc2Sc2ccccc21)c1ccc(Br)cc1 8.26%
O=C(c1cc2cc(F)ccc2[nH]1)N1CCN(c2ccc(F)cc2)CC1 9.41%
Cc1ccc(O)c(NC(=S)NC(=O)COc2ccc(Br)cc2)c1 19.5%
COc1ccc(C(=O)c2oc3ccc(Br)cc3c2NC(C)=O)cc1 11.7%
Cc1ccc(Nc2nnc(SCc3ccccc3)s2)cc1 16.6%
Cc1nn2cc(-c3ccc(Cl)cc3)cnc2c1Br 13.2%
CCn1c(SCC(=O)Nc2cccc(F)c2)nnc1-c1cc2cc(Br)ccc2o1 14.9%
O=C(NC(c1ccc(-c2ccccc2)cc1)c1cnccn1)C1CCN(CCOc2ccc(Cl)cc2Cl)CC1 (stereo unspecified) 18%
COc1c(Cl)cc(C(=O)Nc2ccc(Cl)cn2)cc1Cl 10.6%
CCOC(=O)c1[nH]c2c(c1-c1ccccc1)C(=O)CC(c1ccc(Cl)cc1)C2 (stereo unspecified) 13.1%
CCOC(=O)c1nn(-c2ccccc2F)c2nc(Nc3ccccc3)cc(=O)n12 10.2%
COc1ccccc1NC(=O)Nc1nnc(Cc2ccc(F)cc2)s1 13.2%
Cc1ccc(-n2nc(C)c(/C=N/NC(=O)c3cccs3)c2Cl)cc1 20.9%
Cc1cc(/C=C(/C#N)C(=O)Nc2ccc(Cl)cc2)c(C)n1-c1cccnc1 11.4%
